# IDE exosite inh = insulin-degrading enzyme (human) exo-site inhibition. P14735. purified IDE, FL-6b probe fluorescence polarization; hits give low values. z-score at 20 µM. 17,000 compounds, 6.3% hits. AID 1259349;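 active means z-score of -3 or lower, meaning strong loss of probe binding signal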;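 further: His-tagged human IDE residues 42-1019 made in E. coli with 30 nM FL-6b probe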
# Target sequence (P14735 42-1019 limits assumed): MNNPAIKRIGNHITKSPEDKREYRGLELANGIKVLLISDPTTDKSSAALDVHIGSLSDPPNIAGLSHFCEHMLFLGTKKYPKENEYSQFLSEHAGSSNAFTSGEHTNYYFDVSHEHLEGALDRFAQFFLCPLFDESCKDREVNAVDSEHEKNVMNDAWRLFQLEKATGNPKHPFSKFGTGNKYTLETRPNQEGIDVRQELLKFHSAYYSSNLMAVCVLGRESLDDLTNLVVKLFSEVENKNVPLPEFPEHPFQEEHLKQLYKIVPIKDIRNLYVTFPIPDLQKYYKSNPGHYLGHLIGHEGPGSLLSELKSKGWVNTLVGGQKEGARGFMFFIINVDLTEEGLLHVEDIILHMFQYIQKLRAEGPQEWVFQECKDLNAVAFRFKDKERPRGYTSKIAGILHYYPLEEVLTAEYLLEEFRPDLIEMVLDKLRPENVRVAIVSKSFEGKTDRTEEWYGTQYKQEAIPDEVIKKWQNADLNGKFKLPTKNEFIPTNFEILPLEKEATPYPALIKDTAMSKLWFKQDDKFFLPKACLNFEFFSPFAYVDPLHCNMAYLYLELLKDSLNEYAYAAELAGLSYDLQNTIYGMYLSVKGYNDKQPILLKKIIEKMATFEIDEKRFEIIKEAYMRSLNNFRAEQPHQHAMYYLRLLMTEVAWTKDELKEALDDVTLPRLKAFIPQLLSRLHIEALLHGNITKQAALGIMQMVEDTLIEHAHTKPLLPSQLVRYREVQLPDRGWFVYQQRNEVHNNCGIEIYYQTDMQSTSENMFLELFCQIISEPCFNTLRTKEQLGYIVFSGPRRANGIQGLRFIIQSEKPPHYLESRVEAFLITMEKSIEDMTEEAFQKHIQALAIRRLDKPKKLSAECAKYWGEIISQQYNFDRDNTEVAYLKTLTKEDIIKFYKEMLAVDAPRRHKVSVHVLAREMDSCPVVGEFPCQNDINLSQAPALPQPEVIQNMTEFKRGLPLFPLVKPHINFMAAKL
# Numbers without * were called inactive; ! = repeats disagree. This is one part of a sample in which hits are shown more often than they occur.
SMILES,IDE exosite inh
N#C[C@@H]1[C@@H](c2ccc(C#Cc3ccccc3F)cc2)[C@@H](CO)N1C(=O)C1CC1,-1.6
CN1CCCCN2[C@@H](CO)[C@H](c3ccc(-c4ccc(F)cc4)cc3)[C@@H]2C1,-0.54
CCN(C[C@@H]1N[C@H](CO)[C@@H]1c1ccccc1)C(=O)c1ccccc1,2.94
O=C(NCCN1CCCC1)[C@@H]1[C@@H](CO)[C@@H]2Cn3c(cccc3=O)[C@@H]2N1Cc1ccccn1,0.756
COc1ccccc1C#Cc1ccc([C@H]2[C@H](C#N)N(C(=O)C3CCC3)[C@H]2CO)cc1,-8.07*
COc1ccccc1C#Cc1ccc([C@@H]2[C@@H](C#N)N(C(=O)C3CCCCC3)[C@@H]2CO)cc1,-8.59*
CN(C)CC#Cc1ccc([C@H]2[C@H]3CN(C(=O)C4CCC4)CCCCN3[C@H]2CO)cc1,2.25
COc1ccc2c3c(n(C)c2c1)[C@H](CO)N(C(=O)C1CCC1)CC31CCN(CC2CCCC2)CC1,0.483
CN(C)CC#Cc1ccc([C@H]2[C@@H](CO)N3CCCCN(C(=O)C4CCC4)C[C@@H]23)cc1,2.8
O=C1CN(Cc2ccc(F)cc2)C[C@H]2[C@@H](c3ccc(-c4ccccc4F)cc3)[C@@H](CO)N12,3.07
O=C(Cc1ccccc1)N1CC(=O)N2[C@H](CO)[C@@H](c3ccc(Br)cc3)[C@H]2C1,0.344
N#C[C@@H]1[C@H](c2ccc(C#Cc3ccccc3F)cc2)[C@@H](CO)N1C(=O)C1CCC1,-4.83*
COc1ccc2c3c([nH]c2c1)[C@H](CO)N(Cc1cccc(F)c1)CC31CCN(C(C)=O)CC1,-6.64*
O=C(c1cccc(F)c1)N1CC(=O)N2[C@@H](CO)[C@H](c3ccc(C#Cc4ccc(F)cc4)cc3)[C@@H]2C1,3.35
Cc1cccc(-c2ccc([C@H]3[C@@H](CO)N4CCCCN(S(=O)(=O)c5cn(C)cn5)C[C@H]34)cc2)c1,-11*
CN(C)C(=O)c1ccc(-c2ccc([C@@H]3[C@@H](C#N)N(C(=O)Cc4ccccn4)[C@H]3CO)cc2)cc1,0.855
O=C(Cc1ccccc1)N1CC(=O)N2[C@H](CO)[C@@H](c3ccc(C#CCc4ccccc4)cc3)[C@@H]2C1,3.16
O=C(Cc1ccccc1)N1CC(=O)N2[C@H](C1)[C@@H](c1ccc(Br)cc1)[C@@H]2CO,-5.06*
Cc1cccc(-c2ccc([C@H]3[C@H](CO)N4CCCCN(S(=O)(=O)c5cccs5)C[C@@H]34)cc2)c1,3.16
CCC(=O)N1CC[C@@H]2[C@H]1c1cc(C#Cc3ccccc3F)ccc1N[C@@H]2CO,0.478
COc1ccc(-c2ccc([C@@H]3[C@H](C#N)N(C(=O)c4cccnc4)[C@H]3CO)cc2)cc1,-1.85
C/C=C/c1cccc(-c2nc(C(=O)NCc3ccccn3)cc3c2[C@H](CCO)N([S@@](=O)C(C)(C)C)C3)c1,0.486
CC[C@@H]1C/C=C\C[C@H](C(C)C)NC(=O)CCC(=O)N1,-1.12
CCC(=O)N1C[C@H](C)[C@@H](OC)CN(C)C(=O)c2ccc(NC(=O)CC(F)(F)F)cc2OC[C@H]1C,1.94
COc1ccc2c3c([nH]c2c1)[C@@H](CO)N(C(=O)c1cccnc1)CC31CN(C(=O)Nc2cccc(F)c2)C1,1.56
SMILES,IDE exosite inh
COc1ccccc1C#Cc1ccc([C@@H]2[C@H]3CN(C(=O)C4CCC4)CCCCN3[C@H]2CO)cc1,-6.82*
CC(=O)N1[C@H](CO)[C@H](c2ccc(-c3cccnc3)cc2)[C@@H]1CNC(=O)C1CC1,0.0981
CCS(=O)(=O)Nc1ccc2c(c1)C(=O)N(C)[C@H]1CC[C@@H](CC(=O)N[C@H]3CCN(Cc4ccccc4)C3)O[C@H]1CO2,-0.888
O=C(C1CCOCC1)N1C[C@@H]2[C@H](c3ccccc31)[C@H](CO)N2C(=O)Cc1ccccn1,1.42
N#C[C@@H]1[C@H](c2ccccc2C2=CCCC2)[C@@H](CO)N1C(=O)Cc1ccncc1,0.206
Cc1ccccc1-c1ccc([C@H]2[C@@H](CO)N3CCCCN(C(=O)c4cccnc4)C[C@H]23)cc1,-16.5*
C[C@H]1CN([C@@H](C)CO)C(=O)c2ccccc2-c2ccccc2CO[C@@H]1CN(C)C(=O)[C@@H](Cc1ccccc1)N(C)C,-1.51
CO[C@@H]1CN(C)C(=O)c2ccc(NC(C)=O)cc2OC[C@@H](C)N(Cc2cccc(F)c2)C[C@H]1C,0.0626
OC[C@H]1[C@H](c2ccc(C#Cc3ccccc3F)cc2)[C@@H]2CN(CC3CCOCC3)CCCCN12,0.242
COc1ccccc1NC(=O)N1CCCCN2[C@H](CO)[C@H](c3ccc(C#Cc4ccccc4)cc3)[C@@H]2C1,-0.364
CCC(=O)NC[C@@H]1[C@@H](c2ccc(-c3cccc(F)c3)cc2)[C@@H](CO)N1CC1CC1,0.311

# High-throughput results deposited in PubChem by Broad Institute.
